According to PubChem BioAssay (NCATS):
Records with an inconclusive call do not appear. The source made the active and inactive calls. Unless noted, calls come from the whole dose curve.

How the values were obtained:
[1] = qHTS for Inhibitors of the Functional Ribonucleoprotein Complex (vRNP) of Lassa (LASV) Arenavirus: Viability assay - alamar blue signal for LASV Primary Screen (AID 1347083; calls by dose curve; tested in HEK293 reporter line; note: nearly all actives have a fitted effect of over 80% in size; note: potency is the fitted concentration of half-maximal effect)
[2] = qHTS for Inhibitors of the Functional Ribonucleoprotein Complex (vRNP) of Lymphocytic Choriomeningitis Arenaviruses (LCMV): Viability assay - alamar blue signal for LCMV Primary Screen (AID 1347085; calls by dose curve; tested in HEK293 reporter line; note: nearly all actives have a fitted effect of over 80% in size; note: potency is the fitted concentration of half-maximal effect)
[3] = molecular target: Nucleoprotein (Lymphocytic choriomeningitis virus (strain Armstrong)) (UniProt P09992); assay: qHTS for Inhibitors of the Functional Ribonucleoprotein Complex (vRNP) of Lymphocytic Choriomeningitis Arenaviruses (LCMV): LCMV Primary Screen - GLuc reporter signal (AID 1347086); note: nearly all actives have a fitted effect of over 70% in size; note: potency is the fitted concentration of half-maximal effect; for activity change, negative = inhibition: % is set by controls: 0 for no effect and ±100 for the full control effect
[4] = Primary qHTS to identify inhibitors of SARS-CoV-2 cell entry (AID 1645846); conditions: activity change, negative = inhibition: at 57.1 µM (top of the series) unless noted; note: nearly all actives have a fitted effect of over 45% in size
Summary of the method: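 Using luciferase-reporting pseudoviruses carrying Wuhan-Hu-1 spike, the screen tracks entry into stably ACE2-expressing cells over 48 hr. Activity is expressed relative to spike particles versus particles lacking any fusion protein.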

[5] = Confirmatory qHTS for VERO E6 Cytotoxicity Assay: Counterscreen for SARS-CoV-2 CPE Assay (AID 1508605); note: % is set by controls: 0 for no effect and ±100 for the full control effect; nearly all actives have a fitted effect of over 60% in size
[6] = Confirmatory qHTS for activators (rescue) of SARS-CoV-2 Cytopathic Effect (CPE) (AID 1508606); note: potency is the fitted concentration of half-maximal effect; nearly all actives have a fitted effect of over 70% in size
[7] = Cytotoxicity counterscreen for inhibitors of SARS-CoV-2 cell entry (AID 1645845); note: nearly all actives have a fitted effect of over 50% in size; note: potency is the fitted concentration of half-maximal effect
Summary of the method: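 After a 15 min room-temperature ATPLite 1step step, luminescence reflected ATP remaining in HEK293-ACE2 cells exposed to compound for 1 h plus 48 h at 37 C, with percent activity set by cell and no-cell controls.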

[8] = molecular target: Cytochrome P450 3A4 (Homo sapiens) (UniProt P08684); assay: qHTS Assay for Inhibitors and Substrates of Cytochrome P450 3A4 (AID 884; active = well fitted curve in the direction sought with a large enough effect; an effect the other way counts as inactive or inconclusive; note: potency is the fitted concentration of half-maximal effect; nearly all actives have a fitted effect of over 50% in size)
Summary of the method: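 Luminescent readout of luciferin produced by CYP3A4 (20 nM) dealkylation of Luciferin-PPXE, 25 uM (its KM). NADPH-driven reaction ran 60 min at RT after 10 min compound preincubation; data scaled to 57 uM ketoconazole as 100% inhibition.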

[9] = molecular target: Cytochrome P450 3A4 (Homo sapiens) (UniProt P08684); assay: qHTS Assay for Activators of Cytochrome P450 3A4 (AID 885; active = well fitted curve in the direction sought with a large enough effect; an effect the other way counts as inactive or inconclusive; note: nearly all actives have a fitted effect of over 65% in size)
Summary of the method: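 CYP3A4 activity: Luciferin-PPXE O-dealkylation, 25uM substrate, 200mM KPO4, RT throughout. Read-out is luciferase luminescence; higher values reflect activation.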

[10] = Confirmation and Secondary Assay for Modulators of Hemoglobin Beta Chain Splicing at IVS2 654 locus (AID 910; active = well fitted curve in the direction sought with a large enough effect; an effect the other way counts as inactive or inconclusive;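 note: per-well total GFP intensity by laser scanning cytometry after 2-day treatment; potency is the fitted concentration of half-maximal effect; potency of activators that raise GFP signal by restoring correct splicing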)
Summary of the method: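 HeLa cells stably carrying EGFP interrupted by mutant beta-globin IVS2-654 intron (CMV-driven) were treated with compound for 2 days at 37C; corrected splicing was scored as total peak GFP intensity per well (488 nm excitation, 500-520 nm emission).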

Nucleoprotein (Lymphocytic choriomeningitis virus (strain Armstrong)), sequence (P09992 whole entry, looked up): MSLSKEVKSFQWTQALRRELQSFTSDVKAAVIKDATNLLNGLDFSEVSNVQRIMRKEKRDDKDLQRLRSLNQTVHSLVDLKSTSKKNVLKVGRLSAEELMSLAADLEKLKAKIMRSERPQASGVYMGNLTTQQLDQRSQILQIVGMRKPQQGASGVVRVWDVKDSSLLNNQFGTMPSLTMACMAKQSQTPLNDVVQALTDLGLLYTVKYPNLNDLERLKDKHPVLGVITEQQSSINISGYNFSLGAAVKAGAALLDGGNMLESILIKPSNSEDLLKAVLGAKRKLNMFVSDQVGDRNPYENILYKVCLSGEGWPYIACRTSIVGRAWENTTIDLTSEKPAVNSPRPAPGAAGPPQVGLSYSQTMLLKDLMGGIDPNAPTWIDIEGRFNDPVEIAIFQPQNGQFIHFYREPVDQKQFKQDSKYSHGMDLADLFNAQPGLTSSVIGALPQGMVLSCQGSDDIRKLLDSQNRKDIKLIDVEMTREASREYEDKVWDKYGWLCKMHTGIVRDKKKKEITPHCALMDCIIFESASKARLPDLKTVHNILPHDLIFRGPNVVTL
Cytochrome P450 3A4 (Homo sapiens), sequence (P08684 whole entry, looked up): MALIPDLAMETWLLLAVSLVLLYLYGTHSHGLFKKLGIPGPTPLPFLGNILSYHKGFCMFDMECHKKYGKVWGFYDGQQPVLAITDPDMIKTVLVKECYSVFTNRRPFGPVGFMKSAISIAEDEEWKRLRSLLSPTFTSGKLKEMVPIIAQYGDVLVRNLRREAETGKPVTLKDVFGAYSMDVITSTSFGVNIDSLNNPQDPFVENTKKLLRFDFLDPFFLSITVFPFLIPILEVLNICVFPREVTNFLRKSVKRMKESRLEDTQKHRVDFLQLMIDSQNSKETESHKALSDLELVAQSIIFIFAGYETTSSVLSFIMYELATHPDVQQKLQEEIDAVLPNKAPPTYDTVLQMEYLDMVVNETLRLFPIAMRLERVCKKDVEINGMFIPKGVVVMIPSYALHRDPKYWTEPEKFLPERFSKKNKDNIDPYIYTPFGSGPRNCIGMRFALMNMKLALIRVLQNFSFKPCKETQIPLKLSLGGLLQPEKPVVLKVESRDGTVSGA

## Cn1cc(-c2cnn3c(N)c(Br)c([C@H]4CCCNC4)nc23)cn1
[1]
  Potency: 1.22 µM (active)
[2]
  Potency: 1.53 µM (active)
[3]
  Potency: 2.73 µM (active)

## C=CC1CN2CCC1CC2c1[nH]c2ccccc2c1CCO (stereo unspecified)
[1]
  Potency: inactive
[2]
  Potency: inactive
[3]
  Potency: inactive

## Clc1ccc(C2(c3ccc(-c4cn[nH]c4)cc3)CCNCC2)cc1
[1]
  Potency: 5.44 µM (active)
[2]
  Potency: 5.44 µM (active)

## Cc1cnc(Nc2ccc(N3CCN(C)CC3)cc2)nc1Nc1cccc(S(=O)(=O)NC(C)(C)C)c1
[1]
  Potency: 3.85 µM (active)
[2]
  Potency: 30.6 µM (active)
[3]
  Potency: 30.6 µM (active)

## C/C=C/c1ccc(OC(C)[C@@H](O)c2ccc(O)c(OC)c2)c(OC)c1 (stereo partly specified)
[1]
  Potency: inactive
[2]
  Potency: inactive

## O=C(O)CO
[1]
  Potency: inactive
[2]
  Potency: inactive

## CCN(CC)CCNC(=O)COc1ccc(Cl)cc1
[1]
  Potency: inactive
[2]
  Potency: inactive

## CC(=O)OCC(=O)[C@@]12N=C(C)O[C@H]1C[C@H]1[C@@H]3CCC4=CC(=O)C=C[C@]4(C)[C@@H]3[C@@H](O)C[C@@]12C
[1]
  Potency: inactive
[2]
  Potency: inactive

## CO[C@H]1C[C@@H]2CC[C@@H](C)[C@@](O)(O2)C(=O)C(=O)N2CCCC[C@@H]2C(=O)O[C@H]([C@H](C)C[C@@H]2CC[C@H](OP(C)(C)=O)[C@H](OC)C2)CC(=O)[C@H](C)C=C(C)[C@@H](O)[C@@H](OC)C(=O)[C@H](C)C[C@H](C)C=CC=CC=C1C
[1]
  Potency: 0.0109 µM (active)
[2]
  Potency: 0.0153 µM (active)

## CCCCC1CCC(=O)O1 (stereo unspecified)
[1]
  Potency: inactive
[2]
  Potency: inactive

## CC(=CCOc1ccc2ccc(=O)oc2c1)C1=CC(=O)C(C)(C)O1
[1]
  Potency: inactive
[2]
  Potency: inactive

## CCCCCCOC(=O)N=C(N)c1ccc(NCc2nc3cc(C(=O)N(CCC(=O)OCC)c4ccccn4)ccc3n2C)cc1
[1]
  Potency: inactive
[2]
  Potency: inactive
[3]
  Potency: inactive

## CC(C)NC[C@H](O)COc1cccc2ccccc12
[1]
  Potency: inactive
[2]
  Potency: inactive

## O=C(C=Cc1ccc(CN(CCO)CCc2c[nH]c3ccccc23)cc1)NO
[1]
  Potency: 1.37 µM (active)
[2]
  Potency: 1.37 µM (active)

## CC(=O)OCC(=O)[C@@]12OC(C)(C)O[C@H]1C[C@H]1[C@@H]3C[C@H](F)C4=CC(=O)C=C[C@]4(C)[C@@]3(F)[C@@H](O)C[C@@]12C
[1]
  Potency: inactive
[2]
  Potency: inactive

## COC1C(O)C(C)OC(OC2CCC3(C)C(CCC4C3C(O)CC3(C)C(C5=CC(=O)OC5)CCC43O)C2)C1O (stereo unspecified)
[1]
  Potency: 0.251 µM (active)
[2]
  Potency: 0.355 µM (active)

## O=C(OCCOCCO)c1ccccc1Nc1cccc(C(F)(F)F)c1
[1]
  Potency: inactive
[2]
  Potency: inactive

## COc1cc(C)ccc1O
[1]
  Potency: inactive
[2]
  Potency: inactive

## C=C1CCC2[C@](C)(CO)[C@H](O)CC[C@@]2(C)[C@@H]1/C=C/C1=CCOC1=O (stereo partly specified)
[1]
  Potency: inactive
[2]
  Potency: inactive

## CCN(CC)Cc1ccc2cc(COC(=O)Nc3ccc(C(=O)NO)cc3)ccc2c1
[1]
  Potency: 15.3 µM (active)
[2]
  Potency: 6.85 µM (active)

## C=Cc1ncc(OC)c2c1[nH]c1ccccc12
[1]
  Potency: inactive
[2]
  Potency: inactive

## CC(Cc1ccccc1)(NC(=O)CN)c1ccccc1 (stereo unspecified)
[1]
  Potency: inactive
[2]
  Potency: inactive

## CNC1CCC(N(Cc2cccc(-c3ccncc3)c2)C(=O)c2sc3c(F)ccc(F)c3c2Cl)CC1 (stereo unspecified)
[1]
  Potency: 7.69 µM (active)
[2]
  Potency: 5.44 µM (active)

## COc1cc(C(=S)N2CCOCC2)cc(OC)c1OC
[1]
  Potency: inactive
[2]
  Potency: inactive

## CCOC(=O)N1CCN([N+]([O-])=NOc2ccc([N+](=O)[O-])cc2C#N)CC1
[1]
  Potency: 10.9 µM (active)
[2]
  Potency: inactive
[3]
  Potency: inactive

## CCOc1cc2ncc(C#N)c(Nc3ccc(OCc4ccccn4)c(Cl)c3)c2cc1NC(=O)C=CCN(C)C
[1]
  Potency: 1.37 µM (active)
[2]
  Potency: 0.769 µM (active)
[3]
  Potency: 1.53 µM (active)

## CCCCCN=C(N)NN=Cc1c[nH]c2ccc(OC)cc12
[1]
  Potency: 6.11 µM (active)
[2]
  Potency: 10.9 µM (active)

## CC(=O)OC1CC2(O)C3CCC4CC(O)CCC4(C)C3CCC2(C)C1C1=CC(=O)OC1 (stereo unspecified)
[1]
  Potency: 0.282 µM (active)
[2]
  Potency: 0.316 µM (active)

## C[C@@H](Oc1ccc2[nH]nc(C=Cc3cnn(CCO)c3)c2c1)c1c(Cl)cncc1Cl
[1]
  Potency: 24.3 µM (active)
[2]
  Potency: 27.3 µM (active)

## Cn1cc(CNCC2CCN(c3ncc(C(=O)NO)cn3)CC2)c2ccccc21
[1]
  Potency: 0.685 µM (active)
[2]
  Potency: 0.485 µM (active)
[3]
  Potency: 1.53 µM (active)
[4]
  Potency: inactive

## N#Cc1c(C2CCNCC2)cc(-c2c(O)cccc2OCC2CC2)nc1N
[1]
  Potency: 19.3 µM (active)
[2]
  Potency: 8.63 µM (active)
[3]
  Potency: 5.44 µM (active)
[5]
  Potency: inactive
[6]
  Potency: 11.2 µM (active)
[7]
  Potency: 7.94 µM (active)

## CC[C@@]1(O)C(=O)OCc2c1cc1n(c2=O)Cc2cc3cc(O)ccc3nc2-1
[8]
  Potency: 12.6 µM (active)
[9]
  Potency: inactive
[10]
  Potency: 12.6 µM (active)
[1]
  Potency: 0.685 µM (active)
[2]
  Potency: 0.968 µM (active)
[3]
  Potency: 1.37 µM (active)
[4]
  activity change, negative = inhibition: -96.4%

## Nc1ncnc2ccccc12
[1]
  Potency: 15.3 µM (active)
[2]
  Potency: 12.2 µM (active)
[3]
  Potency: 24.3 µM (active)
[7]
  Potency: inactive

## C#C[C@]1(O)CC[C@@H]2[C@@H]3CCc4cc(O)ccc4[C@H]3CC[C@@]21C
[1]
  Potency: 6.85 µM (active)
[2]
  Potency: 3.06 µM (active)
[3]
  Potency: 2.17 µM (active)

## Cc1nc(NC(=O)N2CCC[C@@H]2C(N)=O)sc1-c1ccnc(C(C)(C)C(F)(F)F)c1
[1]
  Potency: 10.9 µM (active)
[2]
  Potency: inactive
[3]
  Potency: inactive
